Data reported in PubChem BioAssay (NCI).
This is part of a sample that, as a whole, favours compounds with a hit. Of some 83,000 tested, about 20% had one in any assay.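 Method: cells in 96-well plates; compound added at one concentration; 48 h incubation; percent growth measured; values under 10 scored active.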 A number with no mark means an inactive call. Active and inactive are the calls of the source.

Tests used:
Experiment in all cases: NCI-60 one-dose screen, 48 h (100 = growth as untreated, 0 = no growth, -100 = all killed)
Conditions in all cases: 10 µM unless noted
SK-MEL-2 melanoma = test system: SK-MEL-2 melanoma
EKVX NSCLC = test system: EKVX NSCLC
SN12C renal = test system: SN12C renal
UO-31 renal = test system: UO-31 renal
TK-10 renal = test system: TK-10 renal
ACHN renal = test system: ACHN renal
CAKI-1 renal = test system: CAKI-1 renal
A498 renal = test system: A498 renal
CCRF-CEM leukemia = test system: CCRF-CEM leukemia
MOLT-4 leukemia = test system: MOLT-4 leukemia
SR leukemia = test system: SR leukemia
RPMI-8226 leukemia = test system: RPMI-8226 leukemia
OVCAR-5 ovarian = test system: OVCAR-5 ovarian
OVCAR-4 ovarian = test system: OVCAR-4 ovarian
SK-OV-3 ovarian = test system: SK-OV-3 ovarian
IGROV1 ovarian = test system: IGROV1 ovarian
OVCAR-3 ovarian = test system: OVCAR-3 ovarian
HS 578T breast = test system: HS 578T breast
NCI/ADR-RES ovarian = test system: NCI/ADR-RES ovarian
OVCAR-8 ovarian = test system: OVCAR-8 ovarian

SMILES: C=C(C)[C@@H]1CC[C@]2(C(=O)NCCCN(CCC#N)CCC#N)CC[C@]3(C)[C@H](CC[C@@H]4[C@@]5(C)CCC(=O)C(C)(C)[C@@H]5CC[C@]43C)[C@@H]12
- growth (SK-MEL-2 melanoma): 105%
- growth (EKVX NSCLC): 91%
- growth (SN12C renal): 98.2%
- growth (UO-31 renal): 87.3%
- growth (TK-10 renal): 98.4%
- growth (ACHN renal): 107%
- growth (CAKI-1 renal): 94.4%
- growth (A498 renal): 102%
- growth (CCRF-CEM leukemia): 106%
- growth (MOLT-4 leukemia): 110%
- growth (SR leukemia): 108%
- growth (RPMI-8226 leukemia): 101%
- growth (OVCAR-5 ovarian): 103%
- growth (OVCAR-4 ovarian): 92.6%
- growth (SK-OV-3 ovarian): 93%
- growth (IGROV1 ovarian): 102%
- growth (OVCAR-3 ovarian): 107%
- growth (HS 578T breast): 96.3%
- growth (NCI/ADR-RES ovarian): 103%

SMILES: O=C1c2cccnc2C(=O)c2nc3cc(N4CCN(C5CC5)CC4)ccc3nc21
- growth (SK-MEL-2 melanoma): -16.3% (active)
- growth (EKVX NSCLC): 27.4%
- growth (SN12C renal): -94.7% (active)
- growth (UO-31 renal): -100% (active)
- growth (TK-10 renal): 0.122% (active)
- growth (ACHN renal): -35.1% (active)
- growth (CAKI-1 renal): -5.27% (active)
- growth (A498 renal): -88.1% (active)
- growth (CCRF-CEM leukemia): 26.2%
- growth (MOLT-4 leukemia): 26.2%
- growth (SR leukemia): -10% (active)
- growth (RPMI-8226 leukemia): 25.3%
- growth (OVCAR-8 ovarian): -15.2% (active)
- growth (OVCAR-5 ovarian): -82.3% (active)
- growth (IGROV1 ovarian): -13.8% (active)
- growth (OVCAR-3 ovarian): -1.56% (active)
- growth (HS 578T breast): -36.5% (active)

SMILES: Fc1ccc(C2CC(c3cccc(Nc4ccncc4)c3)=NN2c2cc(Cl)cc(Cl)c2)cc1 (centres undefined)
- growth (SK-MEL-2 melanoma): 105%
- growth (EKVX NSCLC): 80%
- growth (SN12C renal): 72%
- growth (UO-31 renal): 47.6%
- growth (TK-10 renal): 74.8%
- growth (ACHN renal): 43.3%
- growth (CAKI-1 renal): 31.1%
- growth (A498 renal): 94.5%
- growth (CCRF-CEM leukemia): 0.277% (active)
- growth (MOLT-4 leukemia): 1.57% (active)
- growth (SR leukemia): 2.89% (active)
- growth (RPMI-8226 leukemia): 20.9%
- growth (OVCAR-5 ovarian): 87.5%
- growth (OVCAR-4 ovarian): 15.8%
- growth (SK-OV-3 ovarian): 83.3%
- growth (IGROV1 ovarian): 25.1%
- growth (OVCAR-3 ovarian): 62.1%
- growth (HS 578T breast): 57.8%
- growth (NCI/ADR-RES ovarian): 64.3%

SMILES: CCCCCCCCCCN=C(N)N=C(N)N
- growth (SK-MEL-2 melanoma): 75.8%
- growth (EKVX NSCLC): 38.8%
- growth (SN12C renal): 9.21% (active)
- growth (UO-31 renal): 43.1%
- growth (TK-10 renal): 40.8%
- growth (ACHN renal): 40.1%
- growth (CAKI-1 renal): 43.4%
- growth (A498 renal): 54.9%
- growth (CCRF-CEM leukemia): 35.7%
- growth (MOLT-4 leukemia): 30.8%
- growth (SR leukemia): 37.8%
- growth (RPMI-8226 leukemia): 34.8%
- growth (OVCAR-5 ovarian): 64.1%
- growth (OVCAR-4 ovarian): 44.9%
- growth (SK-OV-3 ovarian): 52.3%
- growth (IGROV1 ovarian): 12.1%
- growth (OVCAR-3 ovarian): 41.9%
- growth (HS 578T breast): 55%

SMILES: OC1(c2ccc(Cl)c(C(F)(F)F)c2)CCN(CCCC(c2ccc(F)cc2)c2ccc(F)cc2)CC1
- growth (SK-MEL-2 melanoma): -77.2% (active)
- growth (EKVX NSCLC): -9.88% (active)
- growth (SN12C renal): -91.3% (active)
- growth (UO-31 renal): -65.7% (active)
- growth (TK-10 renal): -50.7% (active)
- growth (ACHN renal): -86.8% (active)
- growth (CAKI-1 renal): -68.7% (active)
- growth (A498 renal): -92.5% (active)
- growth (CCRF-CEM leukemia): -39% (active)
- growth (MOLT-4 leukemia): -25.8% (active)
- growth (SR leukemia): -44.2% (active)
- growth (RPMI-8226 leukemia): -22% (active)
- growth (OVCAR-8 ovarian): -71.7% (active)
- growth (OVCAR-5 ovarian): -46.9% (active)
- growth (IGROV1 ovarian): -57.2% (active)
- growth (OVCAR-3 ovarian): -99.9% (active)
- growth (HS 578T breast): -47% (active)
- growth (NCI/ADR-RES ovarian): -59.8% (active)

SMILES: CC(=O)OCC(=O)[C@@]1(O)CC[C@H]2[C@@H]3CC(=C(Br)Br)C4=CC(=O)CC[C@]4(C)[C@H]3C(=O)C[C@@]21C
- growth (SK-MEL-2 melanoma): 78.7%
- growth (EKVX NSCLC): 90.1%
- growth (SN12C renal): 93.6%
- growth (UO-31 renal): 68.3%
- growth (TK-10 renal): 91.2%
- growth (ACHN renal): 94.1%
- growth (CAKI-1 renal): 81.7%
- growth (A498 renal): 79.5%
- growth (CCRF-CEM leukemia): 83.3%
- growth (MOLT-4 leukemia): 93.1%
- growth (SR leukemia): 115%
- growth (RPMI-8226 leukemia): 87%
- growth (OVCAR-5 ovarian): 102%
- growth (OVCAR-4 ovarian): 96.1%
- growth (SK-OV-3 ovarian): 72.9%
- growth (IGROV1 ovarian): 96%
- growth (OVCAR-3 ovarian): 98.6%
- growth (HS 578T breast): 90.8%

SMILES: COc1cc(OC)cc(C2C3=C(COC3=O)Nc3cc(OC)ccc32)c1 (centres undefined)
- growth (SK-MEL-2 melanoma): 1.66% (active)
- growth (EKVX NSCLC): 53.7%
- growth (SN12C renal): 25.2%
- growth (UO-31 renal): 46.8%
- growth (TK-10 renal): 65.7%
- growth (ACHN renal): 28.1%
- growth (CAKI-1 renal): 36.7%
- growth (A498 renal): 1.93% (active)
- growth (CCRF-CEM leukemia): 19.9%
- growth (MOLT-4 leukemia): 17.6%
- growth (SR leukemia): 8.35% (active)
- growth (OVCAR-8 ovarian): 8.63% (active)
- growth (OVCAR-5 ovarian): 39.5%
- growth (OVCAR-4 ovarian): 49.4%
- growth (SK-OV-3 ovarian): -3.6% (active)
- growth (IGROV1 ovarian): 42.2%
- growth (OVCAR-3 ovarian): -50% (active)
- growth (HS 578T breast): 68.1%
- growth (NCI/ADR-RES ovarian): -18.6% (active)

SMILES: CCC(C)C(N)C(=O)NNc1n[nH]c(=S)n1N (centres undefined)
- growth (SK-MEL-2 melanoma): 102%
- growth (EKVX NSCLC): 95.5%
- growth (SN12C renal): 99.2%
- growth (UO-31 renal): 85.3%
- growth (TK-10 renal): 104%
- growth (ACHN renal): 101%
- growth (CAKI-1 renal): 91%
- growth (A498 renal): 93.8%
- growth (CCRF-CEM leukemia): 99.7%
- growth (MOLT-4 leukemia): 101%
- growth (SR leukemia): 99.7%
- growth (RPMI-8226 leukemia): 99.9%
- growth (OVCAR-8 ovarian): 97.8%
- growth (SK-OV-3 ovarian): 99.3%
- growth (IGROV1 ovarian): 105%
- growth (OVCAR-3 ovarian): 107%
- growth (HS 578T breast): 91.6%
- growth (NCI/ADR-RES ovarian): 102%

SMILES: Cn1c(COC(=O)NCCn2ccnc2)nc2c(N3CCOCC3)nc(-c3ccccc3)nc21
- growth (SK-MEL-2 melanoma): -69.6% (active)
- growth (EKVX NSCLC): -64.5% (active)
- growth (SN12C renal): -90.3% (active)
- growth (UO-31 renal): -100% (active)
- growth (TK-10 renal): -83.3% (active)
- growth (ACHN renal): -100% (active)
- growth (CAKI-1 renal): -94.2% (active)
- growth (A498 renal): -24.2% (active)
- growth (CCRF-CEM leukemia): -17.9% (active)
- growth (MOLT-4 leukemia): -10.3% (active)
- growth (SR leukemia): 1.63% (active)
- growth (RPMI-8226 leukemia): -29.4% (active)
- growth (OVCAR-5 ovarian): -91% (active)
- growth (OVCAR-4 ovarian): -87.8% (active)
- growth (SK-OV-3 ovarian): 50.2%
- growth (IGROV1 ovarian): -96% (active)
- growth (OVCAR-3 ovarian): -89.7% (active)
- growth (HS 578T breast): -33% (active)
